Results from PubChem BioAssay (Tox21).
Inconclusive results are not listed. Where a call stands in place of a potency, no number is given. Activity calls are given as the source filed them. The call rests on the fitted dose curve; in most records, active means well fitted inhibition curve with a large enough effect in the repeat runs; inconclusive means weak or mixed curves; inactive means no such curve, though single readings can be large or run the other way.

Biological target: Cytochrome P450 2D6 (Homo sapiens) (UniProt P10635)
Assay: Cytochrome P450 Family 2 Subfamily D Member 6 (CYP2D6) small molecule antagonists: luciferase reporter qHTS assay (AID 1671196); further: nearly all actives have a fitted effect of over 50% in size
Settings: P450-Glo CYP2D6 enzyme assay, luciferin luminescence, 1 h; series mostly up to 115 µM
Description: U.S. Tox21 Program National Center for Advancing Translational Sciences [NCATS] U.S. Environmental Protection Agency [EPA] National Institutes of Environmental Health Sciences [NIEHS] National Toxicology Program [NTP] U.S. Food and Drug Administration [FDA] Tox21 Assay Overview: Cytochrome P450 (CYP) enzymes are membrane-bound hemeproteins that play a key role in metabolism of drugs and xenobiotics. Evaluation of the effect of chemicals on CYP isozymes is useful to minimize the adverse drug reactions and toxicities in drug development process. Tox21 chemicals were tested for their effect on CYP enzyme activities by using P450-Glo (TM) screening systems (Promega Corporation, Madison, WI). These systems provide a luminescent method containing proluciferin substrates and are converted to luciferin products by CYP isozymes. The luciferin products formed are detected with a luciferin detection reagent, and the amount of light produced is proportional to CYP activity. P450-Glo (TM) CYP2D6 screening system (Catalog. No. V9890) was used to detect the compounds that interfere in CYP2D6 activity.
Tox21 Assay Protocol Summary: Two ul of enzyme-substrate mix was dispensed into medium binding white/solid 1536-well plates (Greiner Bio-One North America Inc., Monroe, NC) using a BioRaptr Flying Reagent Dispenser (FRD, Beckman Coulter, Brea, CA). […] The assay plates were incubated at room temperature for 10 min. Then 2 ul of NADPH regeneration solution was added to each well of the assay plates using an FRD and incubated at room temperature for 1 h. The reaction was stopped by adding 4 ul of detection reagent using an FRD and after 20 min incubation at room temperature the luminescence signal was measured using a ViewLux plate reader (Perkin Elmer, Shelton, CT). Data were expressed as relative luminescence units.
Potency means the concentration at half of the fitted maximal effect.

Chain of Cytochrome P450 2D6 (Homo sapiens) (P10635 whole entry, looked up): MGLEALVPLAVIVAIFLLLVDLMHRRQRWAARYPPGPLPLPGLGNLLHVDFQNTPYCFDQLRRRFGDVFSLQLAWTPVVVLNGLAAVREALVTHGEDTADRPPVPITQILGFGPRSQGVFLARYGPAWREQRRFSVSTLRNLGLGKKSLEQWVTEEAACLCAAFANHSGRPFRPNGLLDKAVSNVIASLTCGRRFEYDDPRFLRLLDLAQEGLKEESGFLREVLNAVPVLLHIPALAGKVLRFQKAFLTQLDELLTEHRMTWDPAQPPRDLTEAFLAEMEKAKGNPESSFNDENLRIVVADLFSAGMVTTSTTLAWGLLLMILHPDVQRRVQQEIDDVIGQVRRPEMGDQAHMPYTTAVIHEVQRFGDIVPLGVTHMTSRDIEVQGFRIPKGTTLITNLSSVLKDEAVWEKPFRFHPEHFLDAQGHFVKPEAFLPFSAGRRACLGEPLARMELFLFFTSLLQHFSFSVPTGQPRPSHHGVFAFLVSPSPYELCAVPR

| SMILES | Potency |
| --- | --- |
| O=C(Nc1ccccc1)N(Cc1ccc(Cl)cc1)C1CCCC1 | 12.6 µM (active) |
| Nc1cnn(-c2ccccc2)c(=O)c1Cl | inactive |
| CCC(=O)C(CCN(C)C)(c1ccccc1)c1ccccc1 | 5.49 µM (active) |
| CCC1(c2ccccc2)C(=O)N=C(O)NC1=O (stereo not given) | inactive |
| Oc1c(Cl)cccc1Cl | inactive |
| CC1(C)C(=O)NC(=O)NC1=O | inactive |
| O=NN1CCCCC1 | inactive |
| CC1(C)CON(Cc2ccccc2Cl)C1=O | inactive |
| CC(=O)CC(c1ccc(Cl)cc1)c1c(O)c2ccccc2oc1=O (stereo not given) | inactive |
| CSc1nc(N=[N+]=[N-])nc(NC(C)C)n1 | inactive |
| CC1CCCCC1NC(=O)Nc1ccccc1 (stereo not given) | 71 µM (active) |
| CCC/C(=N\OCC)C1=C(O)CC(CC(C)SCC)CC1=O (stereo not given) | 11.3 µM (active) |
| CNC(=O)Oc1c(C(C)(C)C)cc(C)cc1C(C)(C)C | inactive |
| c1coc(-c2nc3ccccc3[nH]2)c1 | 44.8 µM (active) |
| O=P(O)(Oc1ccccc1)Oc1ccccc1 | inactive |
| Nc1n[nH]c(N)n1 | inactive |
| CCOC(=O)N(C)C(=O)CSP(=S)(OCC)OCC | 28.3 µM (active) |
| Cc1cc(C)nc(Nc2ccccc2)n1 | inactive |
| ClC(Cl)(Cl)C(Cl)(Cl)Cl | inactive |
| O=C(NCO)NCO | inactive |

| SMILES | Potency |
| --- | --- |
| CCCSC(=O)N(CCC)CCC | inactive |
| ClC(Cl)C(Cl)Cl | inactive |
| ClCCOCOCCCl | inactive |
| CCOC(=O)C1(c2ccccc2)CCN(CCc2ccc(N)cc2)CC1 | 3.47 µM (active) |
| Cc1ncsc1CCCl | inactive |
| CCC1(c2ccccc2)C(=O)NC(=O)NC1=O | 11.5 µM (active) |
| O=C(O)C(Br)CBr (stereo not given) | 36.2 µM (active) |
| C[C@]12CC[C@H]3[C@@H](CCC4=CC(=O)CC[C@@]43C)[C@@H]1CC[C@@H]2C(=O)O | inactive |
| COCC(=O)N(c1c(C)cccc1C)N1CCOC1=O | inactive |
| CC1COC2(c3ccccc3Cl)c3cc(Cl)ccc3NC(=O)CN12 (stereo not given) | 15.5 µM (active) |
| COc1cccc(C(=O)NN(C(=O)c2cc(C)cc(C)c2)C(C)(C)C)c1C | 39.9 µM (active) |
| CCc1cc2c(s1)-n1c(C)nnc1CN=C2c1ccccc1Cl | inactive |
| [As]#[In] | inactive |
| O=C(CCCN1CCC(n2c(=O)[nH]c3ccccc32)CC1)c1ccc(F)cc1 | 8.71 µM (active) |
| CC(C(O)c1ccccc1)N(C)C/C=C/c1ccccc1 (stereo not given) | 0.0871 µM (active) |
| CCCCP(CCCC)CCCC | 35.6 µM (active) |
| CC1=C(C(=O)Nc2ccccc2)S(=O)(=O)CCO1 | inactive |
| CC(C)(C)OC(=O)c1ncn2c1[C@@H]1CCCN1C(=O)c1c(Br)cccc1-2 | inactive |
| COc1cc(OC)nc(NC(=O)NS(=O)(=O)c2ncccc2C(=O)N(C)C)n1 | inactive |
| CC(C1CC1)C(O)(Cn1cncn1)c1ccc(Cl)cc1 (stereo not given) | 35.4 µM (active) |
